Whole data set: some 18,000 sequences, median “log2 normalized intensity” near 0.36, cut for the highest 2% near 7.3. The sample holds the highest values, similar sequences and a random draw of the others, so the mix is not that of the screen.

This assay concerns the target T1, HNF4alpha8 (COS-7 nuclear extract) (Homo sapiens, UniProt P41235-5 1-452).
T1 sequence: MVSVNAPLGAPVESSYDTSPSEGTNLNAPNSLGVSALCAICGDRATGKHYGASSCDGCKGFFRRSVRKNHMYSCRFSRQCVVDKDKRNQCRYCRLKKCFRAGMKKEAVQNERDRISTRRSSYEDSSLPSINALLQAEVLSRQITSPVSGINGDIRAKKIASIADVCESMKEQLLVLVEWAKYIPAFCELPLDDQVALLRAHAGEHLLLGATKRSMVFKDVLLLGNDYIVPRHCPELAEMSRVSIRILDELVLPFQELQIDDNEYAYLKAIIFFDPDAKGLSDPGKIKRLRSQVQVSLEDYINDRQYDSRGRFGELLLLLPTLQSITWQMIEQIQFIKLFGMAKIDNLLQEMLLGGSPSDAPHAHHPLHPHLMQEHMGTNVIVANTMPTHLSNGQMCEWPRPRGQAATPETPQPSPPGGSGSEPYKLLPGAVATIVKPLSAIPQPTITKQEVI
The assay is described as follows: protein-binding microarray; COS-7 nuclear extract on double-stranded Agilent 4x180k PBM; binding buffer, salt, pH and temperature not given in the material; high values mean tight binding. As to conditions: chain copies: 2; label: 3' end of strand 1 on the slide; dsDNA, one strand shown. Put shortly: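 Binding signal was defined as the normalized, background-corrected gProcessedSignal reported by Agilent software. It came from nuclear extracts of COS-7 cells transiently transfected with a human HNF4α isoform expression vector, applied to a custom Agilent SurePrint G3 4x180k array. That array held ~44,000 test sequences in quadruplicate as double-stranded ~60-nt oligonucleotides, and bound HNF4α was imaged at 2-µm resolution on an Agilent G2565CA scanner.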
In the case of “GTGCTCCCTCCCCCTGCATGAACCTTTGCTGCCTAGGGAGATTAGAGTATCGGTCGA”, the binding signal was found to be 3.72 log2 normalized intensity.
The value for “CTAACCAGCTCTATCAGTCTGGGTCCAGTCGCCTAGGGAGATTAGAGTATCGGTCGA” was 2.82 log2 normalized intensity; that for “CTGCCTGCTTGGCCTCTCCACTTGGGTATCGCCTAGGGAGATTAGAGTATCGGTCGA” was -0.182 log2 normalized intensity.
In the case of “AGCCTCTCACAGTAGCCCAGGTCCTTTGGTGCCTAGGGAGATTAGAGTATCGGTCGA”, the binding signal is 0.598 log2 normalized intensity.
In the case of “GTCCAGAGTTTAAATGACCTCTGCCCTTCCGCCTAGGGAGATTAGAGTATCGGTCGA” it was 7.43 log2 normalized intensity; in that of “CAAATAACATTCCTAACATTCTTCCTCACAGCCTAGGGAGATTAGAGTATCGGTCGA”, -0.982 log2 normalized intensity.
Take “CCTGCTTCCAGGCTTGTACCTTGACCTTCTGCCTAGGGAGATTAGAGTATCGGTCGA”: the binding signal was determined as 7.46 log2 normalized intensity.
The value for “CCCCACCCGCGGTCCGTCCCTCCTGGTCGAGCCTAGGGAGATTAGAGTATCGGTCGA” was 3.57 log2 normalized intensity; that for “TGCCTCTTTTCTGCTTTTGGAATTTGACCTGCCTAGGGAGATTAGAGTATCGGTCGA” was 8.78 log2 normalized intensity; that for “GCCAAAGGTCAGAGTTGAACCCTTGGGGCTGCCTAGGGAGATTAGAGTATCGGTCGA” was 4.38 log2 normalized intensity.
In the case of “CGACCCCTCGAGGCAACCTTTGACCTGGTAGCCTAGGGAGATTAGAGTATCGGTCGA”, the binding signal was found to be 8.16 log2 normalized intensity.
In the case of “CTCAGTCATACCACATGGATGGATTCAGATGCCTAGGGAGATTAGAGTATCGGTCGA” it was 0.256 log2 normalized intensity; in that of “GGTTAAAATTTATCTATTGGGTACAATGTTGCCTAGGGAGATTAGAGTATCGGTCGA”, 2.37 log2 normalized intensity.
In the case of “TTTCAACATTTAACTTAACCACTCAATCAGGCCTAGGGAGATTAGAGTATCGGTCGA” it was -0.86 log2 normalized intensity.
The value for “CTAGGCTCCAGGGCACTGCCCTTTGGAACCGCCTAGGGAGATTAGAGTATCGGTCGA” was 7.42 log2 normalized intensity; that for “GTGACGGAGGTGACCTTTGGTTGTCCTTACGCCTAGGGAGATTAGAGTATCGGTCGA” was 4.94 log2 normalized intensity; that for “GGAATGTCTGACCAACCTGTCCAAAGGTCAGCCTAGGGAGATTAGAGTATCGGTCGA” was 8.5 log2 normalized intensity.
Consider “CATGTTTACTTTTGCAAGGTTTGTTCTTATGCCTAGGGAGATTAGAGTATCGGTCGA”, for which the binding signal came out at 1.87 log2 normalized intensity.
The value for “TTTGCCATTTGGAGAGAGTTTGGCCCCAGTGCCTAGGGAGATTAGAGTATCGGTCGA” was 2.83 log2 normalized intensity; that for “TTGACCTTCTCTGTTAACCCTTTGCAGCCCGCCTAGGGAGATTAGAGTATCGGTCGA” was 2.91 log2 normalized intensity; that for “CCTATGGTATGTATGGAATGTCACTTTCTGGCCTAGGGAGATTAGAGTATCGGTCGA” was 1.79 log2 normalized intensity.
On to “TTTTAAATACCTTTTTGGGACTGATAACTTGCCTAGGGAGATTAGAGTATCGGTCGA”, for which the binding signal was determined as 1.23 log2 normalized intensity.
In the case of “ATTCAGCATTGCTTGGGAGCAGTCCTTGGGGCCTAGGGAGATTAGAGTATCGGTCGA”, the binding signal came out at -0.959 log2 normalized intensity.
As for “ACACCTTTTCTAGCTGAGTTGACCTGTGTTGCCTAGGGAGATTAGAGTATCGGTCGA”, the binding signal was 4.51 log2 normalized intensity.
Consider “ACTTTGGACCTTTGTGTGTGTGTGTGTGTGGCCTAGGGAGATTAGAGTATCGGTCGA”, for which the binding signal is 3.49 log2 normalized intensity.
For the sequence “CAATAAGCAATACATTGAACTTTGAACACCGCCTAGGGAGATTAGAGTATCGGTCGA”, the binding signal was determined as 7.99 log2 normalized intensity.
Turning to “TTAGCTATCAGTGTTGACCTCTGGACCTCAGCCTAGGGAGATTAGAGTATCGGTCGA”, the binding signal was found to be 7.79 log2 normalized intensity.
Regarding “CATTTTTCTCTCTTGGACTCTTGGACTCCCGCCTAGGGAGATTAGAGTATCGGTCGA”, the binding signal was 7.67 log2 normalized intensity.
For “CAGCATGTCTTCTGACCTTTGGCAATATCTGCCTAGGGAGATTAGAGTATCGGTCGA”, the binding signal stood at 5.1 log2 normalized intensity.
As to “CTAGTTAAGTCACTGGGCTGATGACCTTTGGCCTAGGGAGATTAGAGTATCGGTCGA”, the binding signal was 6.81 log2 normalized intensity.
In the case of “TTACCGGTGTGACTTTGGTTGGATTTCTTGGCCTAGGGAGATTAGAGTATCGGTCGA” it was 1.56 log2 normalized intensity.
The value for “AATGGAGTTTGGTTTAAAGTTCAAGTCATAGCCTAGGGAGATTAGAGTATCGGTCGA” was 2.74 log2 normalized intensity; that for “TGTTTGTTTTGAGATAGGGTCTTGCTTTGTGCCTAGGGAGATTAGAGTATCGGTCGA” was 1.3 log2 normalized intensity; that for “AAATGTACTGGATATAGCCAGATGTCCTTTGCCTAGGGAGATTAGAGTATCGGTCGA” was 2.37 log2 normalized intensity.
In the case of “GATGTTCTACACTGCTTACCCTGCAGTGTGGCCTAGGGAGATTAGAGTATCGGTCGA” it was -0.757 log2 normalized intensity; in that of “TTCCTCCCTTGGAATGTGACCTTAGACCCCGCCTAGGGAGATTAGAGTATCGGTCGA”, 8.83 log2 normalized intensity.
For the sequence “CCTTTGAGGAGGCCTTTCCTGACCCCTCCTGCCTAGGGAGATTAGAGTATCGGTCGA”, the binding signal amounted to 4.78 log2 normalized intensity.
In the case of “ATCCCCCACACCGAGATAGTAGAGATAGTGGCCTAGGGAGATTAGAGTATCGGTCGA” it was 2.5 log2 normalized intensity.
Regarding “ACGACCTTTGGACTTGAATTATCCTTATGGGCCTAGGGAGATTAGAGTATCGGTCGA”, the binding signal turned out to be 6.99 log2 normalized intensity.
For the sequence “ATCTAAGCTGGACTTTGAACTTCATGTGTGGCCTAGGGAGATTAGAGTATCGGTCGA”, the binding signal stood at 8.61 log2 normalized intensity.
In the case of “GTGTTTGTCCTTTGTTGCAATGCTGGAACAGCCTAGGGAGATTAGAGTATCGGTCGA” it was 1.28 log2 normalized intensity; in that of “GAGGCCAGTTTGACCTTTGCATTCTTACCCGCCTAGGGAGATTAGAGTATCGGTCGA”, 7.03 log2 normalized intensity; in that of “TATCTGGTTCAAAGGTCATTTCTGCTTGCAGCCTAGGGAGATTAGAGTATCGGTCGA”, 6.43 log2 normalized intensity.
In the case of “CTTTGACCTCAGAGAGCCGGAAACTCCACCGCCTAGGGAGATTAGAGTATCGGTCGA” it was -0.861 log2 normalized intensity; in that of “AGGTCATGCATAGAAGTATGTCTGGGATTTGCCTAGGGAGATTAGAGTATCGGTCGA”, 0.935 log2 normalized intensity; in that of “ATGGAAGGACCTTGGACTGAAGACTGGAACGCCTAGGGAGATTAGAGTATCGGTCGA”, 3.17 log2 normalized intensity.
In the case of “TTATGTACTTAGTGTTTTATGTGTATTTACGCCTAGGGAGATTAGAGTATCGGTCGA” it was 2.09 log2 normalized intensity; in that of “ATCAAGGATTTTTTCTTGGACTTTGGTCATGCCTAGGGAGATTAGAGTATCGGTCGA”, 8.58 log2 normalized intensity.
With “ACTCAGGCATTCTGACCTTTGTCTCCAGGCGCCTAGGGAGATTAGAGTATCGGTCGA”, the binding signal was determined as 6.52 log2 normalized intensity.
On to “AATTCCCTGCAAGGACAAAGGTCATGTTTTGCCTAGGGAGATTAGAGTATCGGTCGA”, for which the binding signal is 7.11 log2 normalized intensity.
On to “AACCCGCCCCCTCCCCCTGCCGGCGGCGCAGCCTAGGGAGATTAGAGTATCGGTCGA”, for which the binding signal came out at 6.05 log2 normalized intensity.
The value for “TGGGGTATCAGGTGGTGATGGTGGGAGGGAGCCTAGGGAGATTAGAGTATCGGTCGA” was -0.797 log2 normalized intensity; that for “CGACCTTTGCTCCCGACTCTGAGGCTCCATGCCTAGGGAGATTAGAGTATCGGTCGA” was 5.96 log2 normalized intensity.
In the case of “CCTTGGGTCTGTAATCTCACAACTCAGAAGGCCTAGGGAGATTAGAGTATCGGTCGA” it was -0.129 log2 normalized intensity.

The record behind these values is paper PMC10726135, “HNF4α isoforms regulate the circadian balance between carbohydrate and lipid metabolism in the liver”.
